Screening results (PubChem BioAssay)
Only a selection was taken, and hits are over-represented in it overall.
ST2 inh: IL1RL1 inhibition; inhibition, % for hits at 17 µM; Q01638; 78,000 tested, 2.3% active; AlphaLISA ST2-Fc/biotin-IL-33 interaction, 1 h; in the data active = inhibition above about 30%
Target sequence (Q01638 whole entry, looked up): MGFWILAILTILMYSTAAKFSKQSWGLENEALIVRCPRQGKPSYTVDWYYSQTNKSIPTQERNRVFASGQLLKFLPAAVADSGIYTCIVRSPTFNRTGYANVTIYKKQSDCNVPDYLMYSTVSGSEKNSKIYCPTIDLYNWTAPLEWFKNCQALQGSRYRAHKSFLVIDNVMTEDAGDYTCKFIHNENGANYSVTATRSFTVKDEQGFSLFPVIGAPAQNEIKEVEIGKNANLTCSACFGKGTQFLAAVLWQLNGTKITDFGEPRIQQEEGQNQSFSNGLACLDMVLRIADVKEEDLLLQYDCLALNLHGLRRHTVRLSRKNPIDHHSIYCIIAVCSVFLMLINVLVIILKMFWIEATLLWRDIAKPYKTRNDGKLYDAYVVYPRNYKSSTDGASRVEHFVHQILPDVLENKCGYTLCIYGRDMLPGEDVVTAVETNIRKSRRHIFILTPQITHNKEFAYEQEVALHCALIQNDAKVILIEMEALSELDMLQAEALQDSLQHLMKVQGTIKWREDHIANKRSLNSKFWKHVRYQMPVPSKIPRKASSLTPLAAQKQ
Large screens that a line does not name were inactive.

Cc1ccc(C(=O)N[C@H]2CO[C@H]3[C@@H]2OC[C@@H]3n2nnnc2-c2ccc(N(C)C)cc2)cc1	none
CN(C)c1oc(-c2ccccc2)nc1S(=O)(=O)c1ccccc1	none
Cc1ccc(N2C(=O)CC(Sc3ncn[nH]3)C2=O)cc1C (stereo unspecified)	ST2 inh 36%
Cc1cc(Cl)ccc1OC(=O)c1cc2ccccc2oc1=O	none
COc1ccc(OC)c(NC(=O)c2cc3ccccc3o2)c1	none
Cc1cc(OCC(O)CN2CCCCC2C)ccc1Cl (stereo unspecified)	none
COc1ccc(N2CCN(C(=O)c3cn(C)c(=O)c4cc(OC)c(OC)cc34)CC2)cc1	ST2 inh 46%
Cc1ccc([C@@H]2Nc3ccc(C(=O)O)cc3[C@@H]3C=CC[C@@H]32)cc1	ST2 inh 34.0%
CN1C[C@@H](NC(=O)c2ccco2)C[C@H]1c1nc(-c2cccnc2)no1	ST2 inh 49%
Cc1oc2c(C)c(O)ccc2c(=O)c1Oc1ccccc1	none
CCN(CC)CCNC(=O)c1cc(=O)[nH]c2ccc(S(=O)(=O)N3CCCCCC3)cc12	none
CCOc1ccc(S(=O)(=O)Nc2ccc(I)cc2)cc1	none
CCc1c(C)nn(CC(=O)N2CCC3(CCCO3)CC2)c1C	none
CCC(NC(=O)C1CC(=O)c2sc(NC(=O)Cc3ccccc3)nc2C1)c1cccs1 (stereo unspecified)	none
CC(=O)N1CCc2cc(N=Cc3cc([N+](=O)[O-])ccc3O)ccc21	none
CNC(=O)c1ccc(-c2cc(NCCN(C)C)nc3[nH]ccc23)o1	none
CCOC(=O)N1CCN(Cc2cnc(S(C)(=O)=O)n2CC2CCCO2)CC1 (stereo unspecified)	none
Cc1ccc(-c2nnc([C@H]3CCN(Cc4ccc(Cl)cc4)C3)o2)cc1	none
COc1ccc(-c2nc(C#N)c(N3CCOCC3)o2)cc1	none
O=C1OC(c2cccc(I)c2)=N/C1=C\c1ccc([N+](=O)[O-])cc1	none
Cc1ccc(NC(=O)COc2ccc(Cl)cc2)c([N+](=O)[O-])c1	none
COc1ccccc1Cc1nc(-c2ccc([N+](=O)[O-])cc2)no1	ST2 inh 30%
O=C(C1CCC(=O)N(C2CC2)C1)N1CCC(O)(c2cccc(C(F)(F)F)c2)CC1 (stereo unspecified)	none
CN(C)[C@@H]1c2ccccc2C2(CCN(Cc3nn(C)cc3Cl)CC2)[C@H]1O	none
Cc1ccccc1S(=O)(=O)N1CCN(c2cc(-c3cccc(F)c3)ncn2)CC1	none
COc1ccccc1NS(=O)(=O)c1ccc(C(C)(C)C)cc1	none
COc1ccc(OCCn2c(=N)n(CC(C)C)c3ccccc32)cc1	none
O=C(O)c1ccc2c(c1)C1C=CCC1C(C(=O)O)N2 (stereo unspecified)	ST2 inh 82%
COc1ccc(/C=C2\N=C(c3ccccc3Br)OC2=O)c(OC)c1OC	none
CC1(CS(=O)CC2(C)CC2(Cl)Cl)CC1(Cl)Cl (stereo unspecified)	none
CN1CCN([C@@H]2[C@H](O)[C@H](CO)O[C@@H]2CNC(=O)Nc2cccc(Cl)c2)CC1	none
Oc1oc(-c2ccc(Br)cc2)nc1C=Nc1cc(Cl)ccc1Cl	none
CN1CCC2(CC1)CN(Cc1ccc(OCc3ccccc3)cc1O)CCN2C	none
CCc1sc(C(=O)O)cc1-c1cccc(C(C)N2CCCC2)c1 (stereo unspecified)	none
N#Cc1cc([N+](=O)[O-])cnc1Sc1ccccc1	ST2 inh 32.0%
COc1ccccc1CN(Cc1ccc2c(C)cc(=O)oc2c1)C1CC1	none
NS(=O)(=O)c1cccc(NS(=O)(=O)c2ccc(O)c([N+](=O)[O-])c2)c1	none
COc1cc(-c2ncccc2C(F)(F)F)cc(OC)c1OC	none
CC(=O)c1cccc(N2C(=O)C3CC=CC(C)C3C2=O)c1 (stereo unspecified)	none
CC(C)=CCc1c(O)cc(CCc2ccccc2)c(CC=C(C)C)c1O	none
CC(C)CCNC(=O)C1(O)c2ccccc2NC(=O)N1c1ccc(Cl)c(Cl)c1 (stereo unspecified)	none
CN1CCN(Cc2ccc(OCc3ccccc3)cc2)CC1	none
O=C(O)c1ccc2c(c1)C(=O)N(c1c[nH]c(=O)[nH]c1=O)C2=O	none
COc1cc(CN2CCSCC2)ccc1O	none
O=C1CCc2cc(S(=O)(=O)NCc3ccco3)ccc2N1	none
CCOC(=O)c1oc2ccccc2c1NC(=O)C(c1ccccc1)c1ccccc1	none
CN(C(=O)CCC(=O)Nc1nncs1)C1CCCCCC1	none
Cc1cc(C)cc(NC(=O)c2cccs2)c1	none
CC(=O)OC(C(=O)N(C)c1nnc(-c2ccc(C)cc2)s1)c1ccccc1 (stereo unspecified)	none
CCc1ccc(NC(=O)Cn2nnnc2N)cc1	none
O=C(NC[C@H]1O[C@@H](CO)[C@@H](O)[C@H]1N1CCN(c2ccccc2)CC1)c1ccc(C(F)(F)F)cc1	none
CN1[C@@H](CCC(=O)NCc2ccc(F)cc2)CNC(=O)[C@@H]2[C@H]1CCN2C1CCOCC1	none
Oc1oc(-c2ccc(Cl)cc2)nc1C=Nc1cccc(F)c1	ST2 inh 31.0%
Cc1cc(Cn2ccnc2-c2ccc3c(c2)CC(C)(C)O3)no1	none
O=C(Nc1ccc(Oc2ccccc2)cc1)c1cccnc1	none
COc1cc(/C=C2\Sc3ccccc3C2=O)cc([N+](=O)[O-])c1O	ST2 inh 30.0%
CCSC1=N/C(=C\c2ccc(N(CC)CC)cc2OC)C(=O)S1	ST2 inh 65%
COc1ccccc1C1N(c2ccc(Cl)c(Cl)c2)C(=O)C2CCCN21 (stereo unspecified)	none
C1=C2C3CCCCC3OC(c3cccnc3)C2CCC1 (stereo unspecified)	none
CCOC(=O)c1c(NC(=O)COc2ccc3c(c2)OCO3)sc(C)c1C	none
O=C(NC1CC(=O)N(C2CCCCCC2)C1)c1ccc2n[nH]nc2c1 (stereo unspecified)	none
CSc1nnc2c(n1)OC(c1cccc(C)n1)N(C(C)=O)c1ccccc1-2 (stereo unspecified)	none
Cc1cc2ncc(-c3ccc(Br)cc3)nc2cc1C	none
O=S(=O)(c1ccc2ccccc2c1)N1CCOC2(CNCCOC2)C1 (stereo unspecified)	none
O=C(NCc1ccccc1-n1ccnc1)c1cc(=O)[nH]c2ccccc12	none
O=[N+]([O-])c1cccc(N=Cc2nc(-c3ccc(Br)cc3)oc2O)c1	none
Cc1ccc(C(=O)/C=C(\c2ccccc2)N2CCCCC2)cc1	ST2 inh 30.0%
CN1CCC(n2cnc(-c3ccccc3)c2-c2cccc3cccnc23)CC1	ST2 inh 30.0%
COc1ccc(/C=C2\N=C(c3ccc(C)cc3)OC2=O)cc1Br	none
Cc1cccc(-c2ccc3c(c2)C(=O)N2CC[C@H](NC(=O)NC(C)C)[C@H]2C(=O)N3)c1C	none
CC1CCCCN1c1ccc(C(N)=O)cc1NC(=O)Cc1cn2ccsc2n1 (stereo unspecified)	none
CCCCOc1ccc(CNC(=O)CN2C(=O)c3cccnc3Sc3ccccc32)cc1	none
CCOC(=O)C1CCCN(C(=O)c2cn(CC(C)C)c(=O)c3cc(OC)c(OC)cc23)C1 (stereo unspecified)	none
C=CCOc1ccc(/C=C2/SC(=Nc3ccccc3)NC2=O)cc1OCC	ST2 inh 37%
Cc1ccc2[nH]c(CNC(C)c3cnn(-c4cccc(F)c4)c3C)c(C)c2c1 (stereo unspecified)	ST2 inh 32.0%
C[C@@H]1C(=O)O[C@H]2[C@H]1CC[C@@]1(C)Cc3sc(NC(=O)c4ccc(N(C)C)cc4)nc3[C@@H](C)[C@H]21	none
